# The full ranking holds about 33,000 sequences; the median of “E-score (-0.5 to 0.5)” is about -0.015, and the highest 2% start at about 0.3. Many of the other results were omitted from the sample, so the highest values are more common in it than they were.
# Target: T1, Abf1 (UniProt P14164)
# T1 sequence: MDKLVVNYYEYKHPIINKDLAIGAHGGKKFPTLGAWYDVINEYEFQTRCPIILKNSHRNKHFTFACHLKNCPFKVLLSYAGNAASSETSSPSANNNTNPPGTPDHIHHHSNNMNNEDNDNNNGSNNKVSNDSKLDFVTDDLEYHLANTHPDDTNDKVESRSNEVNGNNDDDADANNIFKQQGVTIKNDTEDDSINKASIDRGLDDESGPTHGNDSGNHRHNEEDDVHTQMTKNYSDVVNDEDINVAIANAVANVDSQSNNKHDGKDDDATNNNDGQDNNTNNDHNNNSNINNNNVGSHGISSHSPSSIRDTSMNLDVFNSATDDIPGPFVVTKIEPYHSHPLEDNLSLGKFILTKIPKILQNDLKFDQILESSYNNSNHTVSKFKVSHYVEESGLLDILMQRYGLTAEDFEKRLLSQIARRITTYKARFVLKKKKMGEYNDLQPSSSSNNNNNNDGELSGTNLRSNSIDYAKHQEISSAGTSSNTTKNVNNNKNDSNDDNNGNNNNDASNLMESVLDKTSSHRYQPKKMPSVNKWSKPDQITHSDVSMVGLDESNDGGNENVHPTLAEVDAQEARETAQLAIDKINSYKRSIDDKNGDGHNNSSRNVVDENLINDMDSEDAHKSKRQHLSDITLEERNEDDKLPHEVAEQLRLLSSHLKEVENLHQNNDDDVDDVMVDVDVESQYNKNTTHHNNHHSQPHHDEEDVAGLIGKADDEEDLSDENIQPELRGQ
# Assay: PBM E-score (8-mer binding enrichment) (E-score (-0.5 to 0.5)); higher = stronger / more preferred TF binding
# Conditions: protein concentration: 200 nM; construct: GST-full length
# Protocol: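 Universal 'all 10-mer' protein binding microarrays (Agilent AMADID 015681) probed with GST-tagged S. cerevisiae TFs (full-length or DBD) made by in vitro transcription/translation (PURExpress), about 100-200 nM. Bound TF was detected with fluorescent anti-GST. Each ungapped 8-mer (which stands for itself and its reverse complement) is scored by the PBM enrichment score (E-score), a modified Wilcoxon-Mann-Whitney statistic from -0.5 to +0.5, computed with the Universal PBM Analysis Suite. Scale: above 0.35 generally sequence-specific binding.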
row,Sequence,PBM E-score
1,CGTACACA,0.318
2,AGCACTTC,0.0874
3,AAACCGTA,0.221
4,GCGAATGA,0.173
5,CTGATCTA,-0.106
6,CATGATGA,0.365
7,AGTGACAT,0.43
8,CGTGACAC,0.252
9,CACGAAAA,0.31
10,AGTGCGAA,-0.196
11,TACCGCGA,-0.111
12,ATCCGGGC,-0.197
13,ATTTAGCA,0.193
14,ATTATGGG,0.00349
15,ACACCAAT,0.0514
16,AACGCTGT,0.00818
17,CTATGATA,0.143
18,TCCGTGAA,0.238
19,GCCTCCAA,-0.121
20,ATACAGTG,0.011
21,ATCGTTCC,0.068
22,CGGCGTCA,-0.103
23,AACCGATT,0.0401
24,AAACTCGC,-0.0402
25,TGCGACAA,0.0936

row,Sequence,PBM E-score
1,CCGTTTAA,0.266
2,TAACTCTA,-0.0858
3,AAAATCAA,0.0207
4,CCGTGCGC,0.218
5,ATGTCATC,0.394
6,ACCTAATC,0.111
7,CTATCATA,0.143
8,ACCTTTTG,-0.00807
9,CGATGGCG,-0.0766
10,AAGATAAA,0.132
11,AGAATGTC,0.188
12,GATATCAC,0.414
13,CCTCCGCC,-0.059
14,AAATACGC,0.0308
15,ATTATACG,0.331
16,TATTATCA,0.34
17,ATGACTAA,0.146
18,ACGACGAA,0.373
19,TGTGATAA,0.297
20,CGTAGAAG,0.222
21,AGCGTACA,-0.121
22,AAGCCGTA,0.193
23,GATCACCA,0.308
24,CTTAGGGC,-0.183
25,ACACTGGG,-0.134

row,Sequence,PBM E-score
1,CATACGGC,0.346
2,AACGACAA,0.308
3,AACGATAA,0.294
4,GCAGGGAC,-0.131
5,AAAGGATT,-0.105
6,GCACTATA,0.017
7,CTAATCAC,0.251
8,GGCGTATA,-0.0363
9,AATACGGT,0.194
10,ACAGTGAC,0.259
11,CTGATGAA,0.0318
12,ATTCGTCC,0.296
13,ACAGCCGC,-0.223
14,GACGCCGA,0.0176
15,CCTCACTC,0.0309
16,AATGATCT,0.324
17,TAATCGGA,0.0729
18,CGAACAGC,-0.165
19,CGACATCG,0.301
20,CTACATAA,-0.118
21,TACACTAA,0.114
22,GCTATCAC,0.211
23,ACGGCGAT,0.313
24,ATCACTAC,0.375
25,GCATCACC,-0.101

row,Sequence,PBM E-score
1,CCAGAGGG,-0.267
2,TCTGATCA,0.155
3,CATTATCA,0.329
4,GCTTTATA,-0.0302
5,TGCAACCA,-0.0685
6,ACGACATG,0.225
7,TCGATTAA,0.0311
8,TACGGCAA,0.301
9,CCTATGCA,0.018
10,TATGCGGA,0.0153
11,CAATACGA,0.281
12,TCAAACAA,-0.127
13,GGAGCCTA,-0.064
14,AGACCGAC,-0.00992
15,CGTTATAC,0.303
16,ACGTACAT,0.244
17,GGATCACC,0.247
18,AATAAATT,0.313
19,AAACTCAA,0.0218
20,CCGTGATA,0.283
21,GGTCGTAC,0.212
22,GAACGAGA,0.0551
23,AACGGCGC,0.123
24,CGGTCGCC,-0.00137
25,CCGAAGGA,-0.29

row,Sequence,PBM E-score
1,ACGTAGAA,0.108
2,AGGCCGTG,0.092
3,TCAGTAGA,-0.0357
4,GCAAAAAC,0.0419
5,TCGTACCA,0.322
6,AAGATCGT,0.332
7,ATTGTCAC,0.398
8,GATTACAC,0.0768
9,CGACACGA,0.298
10,AAGATCGC,0.169
11,AAAATGAG,0.0916
12,CCAGTCTA,-0.227
13,GATGGAGA,-0.00795
14,GATAATAA,0.24
15,AGTGAAGA,0.129
16,AGTACGTC,0.125
17,ATCACTAA,0.359
18,AACATCAT,0.309
19,GATATATC,0.332
20,ATGATAGA,0.103
21,GGTCACTA,0.281
22,TATTATGA,0.0866
23,GCGTTCAA,-0.0872
24,TCAGTCCA,-0.171
25,AACATCAC,0.283

row,Sequence,PBM E-score
1,GGGGAATA,-0.112
2,ATTTCGTG,0.288
3,AACACTGC,-0.155
4,ATAAGGAT,-0.00817
5,GTAAAGAA,0.113
6,CTCACGTA,-0.0341
7,ATCGTCGC,0.362
8,CATGAACC,-0.00224
9,CAATGCGG,-0.281
10,CACCGTAC,0.385
11,AATGCCAG,-0.155
12,AAATGATT,0.275
13,ATTGCACA,0.0349
14,GATTATCA,0.302
15,GCTTCGGA,0.0157
16,GCGGGAGC,-0.288
17,ACACGACC,-0.00503
18,ATGTACGA,0.444
19,AAACGAAA,0.159
20,AAACCGGT,-0.0782
21,CGACATTA,0.317
22,GCAGAACA,-0.122
23,CATAAACG,0.22
24,CGCCTGAG,-0.0541
25,CAAGTGAC,0.242

row,Sequence,PBM E-score
1,AAGTGACT,0.328
2,AACGTGCA,0.0844
3,CATCACAA,0.0688
4,ACGACTAC,0.329
5,ATAGGCTC,-0.0801
6,GAGATCAC,0.347
7,ACGACAAG,0.215
8,CCCCCAGA,-0.326
9,AGATGGGG,-0.284
10,ACATCATG,0.24
11,GATCACAA,0.26
12,AAGGTTTC,-0.0855
13,ATCACGCA,0.272
14,AGTTATCA,0.302
15,ATTAGCGA,0.136
16,AACGGCTA,0.193
17,GTCCCGAA,0.00205
18,AACCGGGC,-0.103
19,AGGTAGAC,-0.249
20,ATATAAAC,0.0743
21,ACGATCGC,0.265
22,ACGTGACC,0.0122

# Reference: the supplement of paper PMC3334620
